Source: PubChem BioAssay (EPA / NIEHS)
Active and inactive are the calls of the source. Rule for the calls: active = hit-call score of the fitted dose curve at least 0.9, where 1 is the maximum; inactive = score below 0.9.

Read-out: JUN Transcription Factor, JUN (gene 3725)
Assay: LTEA_HepaRG_JUN: Life Technologies and Expression Analysis (LTEA) Assay for JUN Transcription Factor using HepaRG (AID 2283513)
Settings: mRNA level, 48 h; actives raise or lower the signal
Protocol: LTEA_HepaRG is a cell based, multiplexed-readout assay that uses HepaRG, a human liver cell line, with measurements taken at 48 hours after chemical dosing on a 96-well plate.LTEA_HepaRG_JUN is one of 102 assay component(s) measured in the LTEA HepaRG cell culture assay. It is a marker of Cell proliferation, survival, death.Data from the assay component LTEA_HepaRG_JUN was analyzed into 1 endpoint. This assay endpoint, LTEA_HepaRG_JUN, was analyzed with bidirectional fitting relative to DMSO as the negative control and baseline of activity. Using a type of inducible reporter, measures of mRNA induction for gain or loss-of-signal activity can be used to understand regulation of transcription factor activity. To generalize the intended target to other relatable targets, this assay endpoint is annotated to the dna binding intended target family, where the subfamily is basic leucine zipper.
A total of 1060 chemcials from the ToxCast library were tested in eight-point concentration-response experiments. Cell culture and cytotoxicity assays were conducted at Thermo Fisher Scientific's Custom Services facility (Madison, WI). A single lot of human HepaRG cells (Thermo Fisher Scientific, Frederick, MD) was used for the cell culture experiments. 96-well format collagen type I coated plates of human HepaRG cells were prepared using established methods. Briefly, cryopreserved HepaRG cells were thawed, plated at a density of approximately 100,000 cells/well in HepaRG Thaw, Plate, and General Purpose media (HPRG770, Thermo Fisher Scientific), and incubated for 48 hours. 0.5% DMSO was selected as vehicle control to balance the requisite need of DMSO in HepaRG cultures to maintain differentiation (for example, baseline metabolism, proportions of hepatocytes vs. cholangiocytes), while enabling further hepatic receptor pathway activation (for example, PXR and CAR) in response to chemical exposure. 48 hours after plating, the culture medium was replaced with HepaRG Serum-Free Incudtion Media. Cells were exposed to each test chemical in duplicate and maintained in CO2 incubators for another 48 hours. Chemical plates were thawed to room temperature and 200x concentrations of treatment groups were prepared. 8-point conentration-reponse curves were made with the highest exposure at 100 uM, followed by half-log dilutions, all in 0.5% DMSO. Each test plate contained variouse controls, induction positive controls (1mM phenobarbital), cytotoxicity positive controls ([…] aflatoxin B1), vehicle controls (0.5% DMSO), and total lysis controls (0.5% DMSO). Cell morphology images were taken using an Essen IncuCyte FLR automated microscope, with six 96-well plates imaged in about 24 minutes. Images were captured and exported and JPEG files. Spent culture media was transfered to black-well plates for the LDH assay, and remaining media was sorted at -80 C for later use. Cells were treated with RLT buffer and frozen until shipped for gene expression analysis. Total RNA was isolated from the cell suspension in 75 uL of Buffer RLT (Qiagen, Germantown, MD 20874) by Quintiles/Expression Analysis (Durham, NC) using a custom isolation procedure. Total RNA from each plate well was transferred to a preamplification plate. Fluidigm's 96.96 Dynamic ArrayTM (Fluidigm, Amsterdam, the Netherlands) technology was used for gene expression analyses by quantitative reverse transcription polymerase chain reaction (qRT-PCR, performed by Quintiles/Expression Analysis, Durham, NC)89. Standard TaqManTM Assays (Applied Biosystems/ThermoFisher Scientific, Foster City, CA) were used to assess the expression of 93 genes selected based on their selectivity and sensitivity to important hepatic receptors known to be modulated by environmental chemicals; importance in human hepatocyte functionality; and hepatotoxicity. […]

| Compound | AC50 | outcome |
| --- | --- | --- |
| CCCCCCCCCCCCOS(=O)(=O)O | 50 µM (active) | – |
| CN(C)CCOC(c1ccccc1)c1ccccc1 | – | inactive |
| CS(=O)(=O)c1ccc([C@@H](CC2CCCC2)C(=O)Nc2cnccn2)cc1Cl | – | inactive |
| CCCCCCCCCCCCCCC | – | inactive |
| O=C1NS(=O)(=O)c2ccccc21 | – | inactive |
| CCCCC=O | – | inactive |
| CN(Cc1cnc2nc(N)nc(N)c2n1)c1ccc(C(=O)N[C@@H](CCC(=O)O)C(=O)O)cc1 | – | inactive |
| CCCCC(CC)C(=O)O (stereo unspecified) | – | inactive |
| Cc1[nH]nc2c1N=C(c1ccccc1Cl)c1cc([N+](=O)[O-])ccc1N2 | 20.5 µM (active) | – |
| CCC(C)c1ccccc1O (stereo unspecified) | – | inactive |
| N=C(N)c1ccc(OCCCCCOc2ccc(C(=N)N)cc2)cc1 | 12.6 µM (active) | – |
| CCCCc1oc2ccccc2c1C(=O)c1cc(I)c(OCCN(CC)CC)c(I)c1 | 66.1 µM (active) | – |
| OCC(CO)(CBr)CBr | – | inactive |
| CC(=O)Nc1ccc(O)cc1 | – | inactive |
| O=C(c1ccccc1)c1ccccc1 | – | inactive |
| O=C(CCCN1CCC(O)(c2ccc(Cl)cc2)CC1)c1ccc(F)cc1 | 82.7 µM (active) | – |
